The results in this text go back to ChEMBL document CHEMBL3433997, “St. Jude Leishmania screening dataset” (2016).

Sequence of Solute carrier family 2, facilitated glucose transporter member 1 (Homo sapiens) (P11166 whole entry): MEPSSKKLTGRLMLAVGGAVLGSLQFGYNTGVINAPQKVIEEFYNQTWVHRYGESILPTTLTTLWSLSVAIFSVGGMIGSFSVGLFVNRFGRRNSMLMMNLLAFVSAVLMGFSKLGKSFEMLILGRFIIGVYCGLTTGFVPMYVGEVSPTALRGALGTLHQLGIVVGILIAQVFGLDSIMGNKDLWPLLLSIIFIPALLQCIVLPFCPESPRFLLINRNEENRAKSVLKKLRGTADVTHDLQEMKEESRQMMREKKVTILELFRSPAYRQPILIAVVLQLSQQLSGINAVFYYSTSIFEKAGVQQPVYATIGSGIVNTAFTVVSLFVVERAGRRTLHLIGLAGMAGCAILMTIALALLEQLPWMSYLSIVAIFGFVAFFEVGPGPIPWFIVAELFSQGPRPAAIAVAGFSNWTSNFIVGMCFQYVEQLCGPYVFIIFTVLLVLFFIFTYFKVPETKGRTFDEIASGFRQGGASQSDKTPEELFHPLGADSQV

This experiment addresses Solute carrier family 2, facilitated glucose transporter member 1 (Homo sapiens) (UniProt P11166). Nature of the experiment: ST_JUDE_LEISH: Cytotoxicity at 2uM final concentration against transgenic Leishmania Mexicana promastigotes LmGLUT1 that are glucose transport deficient and complemented with the human glucose transporter GLUT1. Activity is measured by DNA content using SYBR green in vitro. Type of experiment: functional.
A word on the inhibition: it is the drop in the measured response relative to a control, in per cent. As for `CCCCCC1c2[nH]c3ccccc3c2CCN1C(=O)OCc1ccccc1` (stereo not given), the inhibition is 7.38%.
Turning to `O=C(NCc1cccc(Br)c1)c1ccc(CNC2CCN(Cc3ccccc3)CC2)cc1`, the inhibition came out at 5.34%.
Consider `Cc1cccc2nc(-c3cccc(-c4ccc(CNCc5cccc(N)c5)cc4)c3)[nH]c12`, for which the inhibition is -2.78%.
For `O=C(CCNc1ccnc(NCCc2ccccc2)n1)Nc1ccccc1` the value was -0.28%; for `OC1CCCN(Cc2ccc(-c3cccc(-c4nc5ccccc5[nH]4)c3)cc2)C1` (stereo not given), 2.79%.
For `O=C(NC1CCN(Cc2cccc(C(F)(F)F)c2)CC1)c1ccc(-c2cccc(C(F)(F)F)c2)s1` the value was 6.34%; for `Cc1[nH]c(C)c(-c2ccc(-c3cccc(OC(F)(F)F)c3)nc2)c(=O)c1Cl`, -1.57%; for `O=C(Nc1ccnc(-c2cccnc2)n1)c1cc(C(F)(F)F)cc(C(F)(F)F)c1`, -1.69%.
For `O=C(/C=C/c1ccc(Cl)c(Cl)c1)NCCCCCCN1CCN(C(=O)Nc2ccc(Cl)c(C(F)(F)F)c2)CC1` the value was 4.18%; for `COc1ccc2ncc(F)c(CCN3CCC(NCc4cc(Br)c5c(c4)OCCO5)CC3)c2n1`, 18.9%; for `CCN(c1ccccc1)S(=O)(=O)c1ccc(OC)c(NC(=O)c2cccc(C(F)(F)F)c2)c1`, 10.4%.
As to `C[C@@H](N)C#Cc1cc2c(Nc3ccc(OCc4cccc(F)c4)c(Cl)c3)ncnc2s1`, the inhibition stood at 2.5%.
Turning to `CC(C)Sc1ccc(Cl)cc1CON1C(=N)N=C(N)NC1(C)C`, the inhibition was found to be 2.72%.
As for `CN(C)c1ccc(C=Cc2nc(=O)c3ccccc3o2)cc1`, the inhibition amounted to 1.38%.
Turning to `Cc1ccc(Cn2ncc(N3CCNCC3)c(Cl)c2=O)cc1NC(=O)Nc1ccc(-c2ccccc2)cc1`, the inhibition was -0.01%.
With `CC(C)(C)CC(C)(C)c1ccc(O)c(CNC2CCCCC2)c1`, the inhibition worked out at 1.96%.
On to `COc1ccc(Nc2nccc(N3CCC(NC(=O)C(C)c4ccc(Cl)cc4)C3)n2)cc1` (stereo not given), for which the inhibition was -0.18%.
Take `CN(C)CCCOc1ccc(CCNCc2cccc(Oc3ccc(Cl)cc3)c2)cc1`: the inhibition was determined as 14%.
Consider `N#Cc1ccc(-c2nc3c(N4CCCC4)cccc3n2CCNCc2ccccc2)cc1`, for which the inhibition came to 12.3%.
Turning to `O=C(NC1CC1)c1ccc(N2CCCC(COc3ccccc3F)C2)nc1` (stereo not given), the inhibition was determined as 2.73%.
As to `Cc1cc(C2NC(=O)c3ccccc3N2)c(C)n1-c1ccc2c(c1)OCO2` (stereo not given), the inhibition was 4.98%.
`O=S(=O)(c1ccc(NC(S)=NN=Cc2ccccn2)cc1)N1CCCCC1`: the inhibition is 3.4%.
Then `CCOC(=O)c1cc(C(=O)NCCCCN2CCC(c3cn(C)c4ccccc34)CC2)ccc1-c1ccc(C(F)(F)F)cc1`, with 2.37%; and `CCNc1cc(C(=O)N[C@@H](Cc2ccccc2)[C@H](O)CNC2(C)CCCCC2)cc(N2CCCCS2(=O)=O)c1`, with 1.96%.
`O=C(Nc1ccc(Br)cc1)N(CCN1CCOCC1)CC(O)COCc1ccc(F)cc1` (stereo not given): the inhibition was determined as 1.97%.
Consider `CCC[C@@H]([C@@H](CC(C)C)C(=O)N[C@@H](CCCNc1nccc(C(F)(F)F)n1)C(=O)Nc1nccs1)N(O)C=O`, for which the inhibition was 3.82%.
As for `CCOC(=O)C1=C(C)NC(Cn2ccnc2)=C(C(=O)OCC)C1c1ccc(C(C)(C)C)cc1` (stereo not given), the inhibition was determined as 2.7%.
As to `c1cc(CNCC2CCN(CC3CCCCC3)CC2)cc(-n2ccnc2)c1`, the inhibition is -1.01%.
With `CN(C)CCOc1ccc(NC(=O)NC(C)(C)c2nc(-c3ccc(Cl)c(O)c3)c(-c3ccncc3)[nH]2)cc1`, the inhibition was -2.42%.
For the molecule `CC(Cc1ccc(NC(=O)c2ccc(NCCc3ccccc3)cc2)cc1)NCCc1cccc(Cl)c1` (stereo not given), the inhibition is -0.04%.
As for `CSc1nnc2n(Cc3ccccc3)c(=O)c3c(n12)-c1ccccc1CC31CCCCC1`, the inhibition worked out at 2.53%.
For the molecule `O=C(Nc1ccc(Cl)c(Cl)c1)Nc1ccccc1N1CCNCC1`, the inhibition came to 0.02%.
For the molecule `CCCN1CCN(Cc2ccc(C(=O)Nc3ccc(Cl)cc3)cc2)CC1`, the inhibition is 5.31%.
For `OC(c1ccc2ccccc2c1)C1CN(CCc2ccccc2)CCC1(O)c1ccccc1` (stereo not given) the value was 0.49%; for `O=S(=O)(NC1CCN(c2ccnc3cc(Cl)ccc23)C1)c1cccs1` (stereo not given), 0.41%.
As for `CN1CCCN(Cc2cccc(-c3cccc(NC(=O)c4ccc(C#N)cc4)c3)c2)CC1`, the inhibition amounted to 11%.
As for `COC(=O)[C@@H](NC(=O)[C@@H](Nc1ccc(C#N)c2ccccc12)C(C)(C)C)c1ccc(O)cc1`, the inhibition was 2.65%.
For the molecule `c1ccc(Oc2ccc(Nc3ccnc4cc(-c5csc(CNCCN6CCOCC6)n5)ccc34)cc2)cc1`, the inhibition was -1.32%.
With `COc1ccc(-n2c(=O)c3c(n4c(SC(C)C)nnc24)-c2ccccc2CC32CCCCC2)cc1`, the inhibition was determined as 1.32%.
As to `CCCC(C)Nc1nc(C)cc(N[C@@H](CC(C)C)C(=O)NC2CCCC2)n1` (stereo not given in full), the inhibition turned out to be 2.53%.
